Many of the other results were omitted from the sample, so hits are more common in it than they were.
Sm TGR inh – qHTS Assay for the Inhibitors of Schistosoma Mansoni Peroxiredoxins | Schistosoma mansoni thioredoxin glutathione reductase (TGR), Q962Y6 | purified TGR, DTNB reduction, TNB absorbance 405 nm | Potency, µM (top dose mostly 114 µM), inactives show at the highest dose activity change, negative = inhibition, usual class: inhibitors | 360,000 compounds, 3% hits; note: potency is the fitted concentration of half-maximal effect; % is set by controls: 0 for no effect and ±100 for the full control effect; nearly all actives have a fitted effect of over 60% in size
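Kinetic colorimetric format: TGR-catalysed, NADPH-driven DTNB reduction monitored via TNB absorbance. Enzyme dispensed at 20 nM; compound exposure 15 min at room temperature before reaction start.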
Shiga inhibitor – A qHTS for Small Molecule Inhibitors of Shiga Toxin; Vero cells, Shiga toxin protein synthesis inhibition reporter; inhibition, % at 38.7 µM; 290,000 compounds, 9.2% hits; in the data active = inhibition mostly above about 28%, no sharp cut-off; inactive = mostly below about 43%; note: 0% is about no effect
Tb PYK inh – qHTS of Trypanosoma Brucei Inhibitors; Potency, µM (top dose mostly 76.8 µM), without a hit: at the top dose activity, negative = inhibition, usual class: inhibitors; TbPYK enzyme, Kinase-Glo Plus ATP luminescence, 45 min; 410,000 compounds, 0.12% hits; note: potency is the fitted concentration of half-maximal effect; % is set by controls: 0 for no effect and ±100 for the full control effect; nearly all actives have a fitted effect of over 50% in size
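Enzyme and substrate buffer are dispensed first and compound is pin-transferred. ADP at 130 uM final then starts the reaction, which runs 45 min at room temperature. Detection reagent is added for 10 min before luminescence is imaged.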
Cycloheximide cs – Cycloheximide Counterscreen for Small Molecule Inhibitors of Shiga Toxin; cell reporter, cycloheximide protein synthesis inhibition counterscreen; AID 2314, 2010; max response, %; 300,000 compounds, 12% hits; in the data active = max response mostly above about 13%, no sharp cut-off; inactive = mostly below about 14%; note: read at 38.3 µM for the half of the compounds with a filed dose; 0% is about no effect
LmPK inh – qHTS Assay for Inhibitors of Leishmania Mexicana Pyruvate Kinase (LmPK); Q27686; purified LmPK, Kinase-Glo ATP luminescence, 1 h; Potency, µM (titrated, usually from 57.5 µM), for inactives: top-dose activity change, negative = inhibition, most hits filed as inhibitors; 290,000 compounds, 0.37% hits; AID 1721, 2009; note: potency is the fitted concentration of half-maximal effect; % is set by controls: 0 for no effect and ±100 for the full control effect
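Pyruvate kinase activity monitored as ATP production (luciferase luminescence). Conditions: 0.1 nM enzyme, 0.5 mM PEP, 0.1 mM ADP, 1 h, RT; normalized against uninhibited and no-enzyme wells.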
FBPA Giardia inh – qHTS Assay for Inhibitors of Fructose-1,6-bisphosphate Aldolase from Giardia Lamblia | A8B2U2 | purified Giardia FBPA | Potency, µM (highest dose often 59.6 µM), inactives show at the top dose activity, negative = inhibition, usual class: inhibitors | 290,000 compounds, 0.71% hits; note: potency is the fitted concentration of half-maximal effect; % is set by controls: 0 for no effect and ±100 for the full control effect; nearly all actives have a fitted effect of over 55% in size
Target sequence (A8B2U2 whole entry, looked up): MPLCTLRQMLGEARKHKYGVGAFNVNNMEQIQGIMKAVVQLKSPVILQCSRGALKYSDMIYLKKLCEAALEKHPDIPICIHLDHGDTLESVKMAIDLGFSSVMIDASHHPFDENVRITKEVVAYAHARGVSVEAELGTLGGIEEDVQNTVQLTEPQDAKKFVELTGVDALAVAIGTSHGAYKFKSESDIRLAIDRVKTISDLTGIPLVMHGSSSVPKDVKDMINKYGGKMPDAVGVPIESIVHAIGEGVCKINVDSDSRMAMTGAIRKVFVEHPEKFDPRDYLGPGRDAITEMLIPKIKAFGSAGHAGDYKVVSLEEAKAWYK
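40 nM FBPA preincubated 10 min at RT with compound (up to 57.5 uM final), then substrate plus GAPDH/TPI/NAD/arsenate coupling and diaphorase/resazurin added. Fluorescence read after 20 min at RT, 525/598 nm.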
The depositor's hits bear a star; [ ] = dose if it differs, or a comment. Unless noted, calls come from the whole dose curve; as a rule, active = well fitted curve in the direction sought with a large enough effect; inconclusive = small, poorly fitted or top-dose-only effect, or another doubt; inactive = no such curve, though single readings can be large; an effect the other way counts as inactive or inconclusive.

Results for CC[C@@]1(c2ccccc2)C(=O)N(C(=O)OC)N1C(=O)OC ?
Sm TGR inh: 2µM*; Shiga inhibitor: 3; Tb PYK inh: -7%; Cycloheximide cs: 5; LmPK inh: 1%; FBPA Giardia inh: -8%

Results for CC(=O)NC(CC(=O)N(C)Cc1cccc(Cl)c1Cl)c1ccccc1 (stereo not drawn) ?
Sm TGR inh: 0%; Shiga inhibitor: -19; Tb PYK inh: -2%; Cycloheximide cs: -1; LmPK inh: 0%; FBPA Giardia inh: 7%

What do the screens show for `CSc1ncc(Cl)c(C(=O)Nc2ccc(S(=O)(=O)Nc3nccc(C)n3)cc2)n1`?
Sm TGR inh: 5%; Shiga inhibitor: 70*; Tb PYK inh: -8%; Cycloheximide cs: 31*; LmPK inh: -5%

How did N=C1C(c2nc3ccccc3s2)=C(O)CN1c1ccccc1 do in these assays?
Shiga inhibitor: 39; Tb PYK inh: 1%; Cycloheximide cs: 33*; LmPK inh: 4%; FBPA Giardia inh: -1%

Results for CC1Cn2c(nnc2-c2cccc(Cl)c2)S1 (stereo not drawn) ?
Sm TGR inh: 6%; Shiga inhibitor: -2; Tb PYK inh: -3%; Cycloheximide cs: -2; LmPK inh: 1%; FBPA Giardia inh: 2%

Results for CCc1ccccc1NC(=O)Cn1nc(CC)n2c(cc3sccc32)c1=O ?
Sm TGR inh: inconclusive; Tb PYK inh: -4%

What do the screens show for `Cc1ccc(-c2nc(CN3CCCCC3)cc(CN3CCCCC3)c2O)cc1`?
Sm TGR inh: 20µM*; Shiga inhibitor: 12; Tb PYK inh: -4%; Cycloheximide cs: -2; LmPK inh: 1%; FBPA Giardia inh: -28%

What do the screens show for `Cc1cccc(CNC(=O)c2cc3cc(S(=O)(=O)N4CCCCC4)ccc3n2C)c1`?
Sm TGR inh: 0%; Tb PYK inh: 1%

What do the screens show for `COc1ccc(CNc2ccc(C)c(C)c2)cc1`?
Shiga inhibitor: 57*; Tb PYK inh: 4%; Cycloheximide cs: 41*; LmPK inh: -3%; FBPA Giardia inh: 1%

What do the screens show for `CCC(NC(=O)c1cc(COc2cc(C)c(Cl)c(C)c2)on1)c1ccncc1` (stereo not drawn)?
Sm TGR inh: 0%; Shiga inhibitor: 11; Tb PYK inh: 4%; Cycloheximide cs: 12; LmPK inh: 2%; FBPA Giardia inh: 3%

Results for CCCC(=O)Nc1nc(-c2ccc(OC)cc2)cs1 ?
Sm TGR inh: 18%; Shiga inhibitor: 138*; Tb PYK inh: -1%; Cycloheximide cs: 40*; LmPK inh: -2%; FBPA Giardia inh: 0%

How did CN(CCCNC(=O)Cn1ncc2c([nH]c3ccccc32)c1=O)Cc1ccccc1 do in these assays?
Sm TGR inh: -22%; Tb PYK inh: -5%

How did O=C(NCCC(=O)N1CCCC1)c1ccccc1Cl do in these assays?
Sm TGR inh: 1%; Shiga inhibitor: 19; Tb PYK inh: -3%; Cycloheximide cs: 18*; LmPK inh: -1%

How did Cc1cccc(NC(=O)c2oc3ccc(S(=O)(=O)N4CCC5(CC4)OCCO5)cc3c2C)c1C do in these assays?
Sm TGR inh: -27%; Tb PYK inh: -5%

What do the screens show for `COc1ccc(/C=C2\CN(Cc3ccccc3)C/C(=C\c3ccc(OC)c(O)c3)C2=O)cc1O`?
Sm TGR inh: 45µM*; Shiga inhibitor: -5; Tb PYK inh: 2%; Cycloheximide cs: 14*; LmPK inh: -2%; FBPA Giardia inh: -10%

What do the screens show for `Cc1csc(NC(=O)CCCc2cccs2)n1`?
Sm TGR inh: -1%; Shiga inhibitor: 48*; Tb PYK inh: 7%; Cycloheximide cs: 46*; LmPK inh: 6%; FBPA Giardia inh: -1%

What do the screens show for `CC1(C)CC(=O)C(c2c[nH]c3ccccc23)C(=O)C1`?
Sm TGR inh: 20µM*; Shiga inhibitor: 1; Tb PYK inh: -17%; Cycloheximide cs: 6; LmPK inh: 1%; FBPA Giardia inh: -7%

What do the screens show for `CCOC(=O)N1CCC(N2CCN(Cc3ccc(C)o3)C(CCO)C2)CC1` (stereo not drawn)?
Sm TGR inh: -7%; Shiga inhibitor: -3; Tb PYK inh: -5%; Cycloheximide cs: -2; LmPK inh: 0%; FBPA Giardia inh: 3%

How did COc1ncccc1-c1nnn(-c2ccc(Cl)nc2)n1 do in these assays?
Sm TGR inh: 25µM*; Shiga inhibitor: 42; Tb PYK inh: -6%; Cycloheximide cs: 20*; LmPK inh: -3%; FBPA Giardia inh: -3%

Results for C/C(=N\NC(=O)c1c(Cl)cnn1C)c1cccc(NC(=O)COc2ccccc2)c1 ?
Sm TGR inh: -1%; Shiga inhibitor: 24; Tb PYK inh: 2%; Cycloheximide cs: 16*; LmPK inh: 4%; FBPA Giardia inh: -1%

What do the screens show for `O=S(=O)(NCc1ccc(F)cc1)c1ccc(-n2cnnn2)cc1`?
Sm TGR inh: -1%; Shiga inhibitor: -10; Tb PYK inh: -1%; Cycloheximide cs: -2; LmPK inh: -1%

Results for Cc1ccc(/C=N/NC(=O)CSc2nc3ccccc3[nH]2)o1 ?
Sm TGR inh: inconclusive; Shiga inhibitor: 21; Tb PYK inh: -3%; Cycloheximide cs: 18*; LmPK inh: -3%

What do the screens show for `CCc1ccc(NC(=O)CN2C(=O)C3(SCC(=O)N3c3ccccc3)c3ccccc32)cc1` (stereo not drawn)?
Sm TGR inh: 1%; Tb PYK inh: 0%

How did COc1cc(SC)ccc1C(=O)Nc1cccc(C)n1 do in these assays?
Sm TGR inh: -5%[57.1 µM]; Shiga inhibitor: 84*; Tb PYK inh: 1%; Cycloheximide cs: 33*; LmPK inh: -11%; FBPA Giardia inh: -15%

Results for S=C(NCc1ccco1)Nc1ccc(Cl)cn1 ?
Sm TGR inh: 3.2µM*; Shiga inhibitor: 2; Tb PYK inh: -12%; Cycloheximide cs: 8; LmPK inh: 7%; FBPA Giardia inh: 0%

What do the screens show for `COc1ccc(CNc2ccc(-c3ccc(OC)cc3)nn2)cc1`?
Sm TGR inh: 2%; Shiga inhibitor: 40*; Tb PYK inh: -11%; Cycloheximide cs: 19*; LmPK inh: 3%; FBPA Giardia inh: 14%

Results for CCOC(=O)c1ccc(NC(=O)CCc2c(C)nc3nc[nH]n3c2=O)cc1 ?
Sm TGR inh: 0%; Tb PYK inh: -8%

Screening results: PubChem BioAssay, National Center for Advancing Translational Sciences (NCATS)
